The whole screen tested about 130,000 compounds, of which about 550 (0.42%) were called active. Roughly 4% stayed inconclusive and do not appear here. The call rests on the fitted dose curve; in most records, active means well fitted inhibition curve with a large enough effect; inconclusive means small, poorly fitted or top-dose-only effect, or effect the other way; inactive means flat fitted curve, though single readings scatter. The list comes from a sample in which actives are over-represented; it also holds similar structures and randomly drawn compounds.
Assay: qHTS Assay for Inhibitors of the ERK Signaling Pathway using a Homogeneous Screening Assay; Stimulation with EGF; further: nearly all actives have a fitted effect of over 55% in size;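 on activity change, negative = inhibition: plate controls were stimulated vehicle wells for no effect and unstimulated vehicle basal for full effect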
Settings: HEK293-V1b, EGF-stimulated phospho-ERK AlphaScreen; series mostly up to 11.5 µM; activity change, negative = inhibition: at the top concentration
Description: NIH Chemical Genomics Center [NCGC]
NIH Molecular Libraries Screening Centers Network [MLSCN]
Assay Submitter (PI): Dr. Wei Zheng, NCGC/NIH
The Ras/extracellular-signal-regulated kinase (ERK) mitogen activated protein (MAP) kinase signaling pathway (ERK1/2 cascade) plays a key role in transmitting signals from the cell surface to the nucleus (Nishida and Gotoh 1993; Chang and Karin, 2001). The cascade is initiated by the small G-protein Ras, which recruits Raf from the cytosol, where activation occurs. Alternatively, this pathway can be activated by elevating intracellular cAMP, or by activation of a receptor tyrosine kinase as epidermal growth factor receptor.
Activation of the ERK pathway is essential in increased cell division and cell survival. Sustained and constitutive activation of the ERK pathway, however, has been linked to uncontrolled cell proliferation, increased cell survival, and tumor progression. Thus, the ERK has been as an attractive target for cancer chemotherapy in the past few years (Sebolt-Leopold and Herrera, 2004). Given its physiological and pathological importance, assessment of ERK phosphorylation has been broadly performed in both basic research and drug discovery. Most assays for the measurement of ERK phosphorylation use the antibody-based detection methods, such as western blot and ELISA. These assays require multiple reagent additions with cell wash steps and are not suitable for high throughout screening.
The current cell-based ERK phosphorylation assay was performed using AlphaScreen platform. AlphaScreen is a two bead-based proximity-dependent chemical energy transfer luminescent assay platform. The assay reagents (ERK SureFire(TM) kit) were supplied from TGR BioSciences (Australia). In the presence of specific antibodies, phosphorylated ERK will bring "donor" and "acceptor" beads to a proximity range (<200 nm), and subsequently lead a chemical luminescent reaction upon exciting donor beads with 680 nm laser. To exclude the assay-related false positives, we used a biotinylated rabbit IgG to perform counter-screen. The biotinylated antibody mimics the phosphorylated ERK1/2 for bringing streptavidin coated beads and protein-A coated beads to a proximity range for the AlphaScreen detection.
NCGC Assay Protocol Summary:
HEK293 cells stably expressing type-1 vasopressin receptor (V1b) were maintained in DMEM medium (Invitrogen, Carlsbad, CA) at 37C under a humidified atmosphere containing 5% CO2 and 95% air. The medium contained 10% FBS, 2 mM L-glutamine, non-essential amino acid, pyruvate and 50 U/ml penicillin and 50 ug/ml streptomycin (Invitrogen). The aliquots of frozen cells were stored at -135C and used for the compound screening. All compounds were screened as titrations from 0.6 nM to 46 uM final concentration. Epidermal growth factor (EGF) was used to stimulate the ERK phosphorylation pathway. The ERK phosphorylation in cells was determined using an AlphaScreen assay kit provided by […]. Data were normalized to the controls for basal activity (DMSO only) and 100% activation (25 nM EGF). AC50 values were determined from concentration-response data modeled with the standard Hill equation.
(1) Seed 4 ul/well of resuspended frozen HEK293 cells containing 2000 cells in white 1536-well plates for overnight with 1% FBS at 37C under a humidified atmosphere containing 5% CO2 and 95% air.
(2) Add 23 nL compounds in DMSO solution. The final titration was 0.6 nM to 46 uM.
(3) Incubate at 37C for 30 min.
(4) Dispense 0.5uL EGF (25 nM in final)
(5) Incubate at 37C for 5 min.
(6) Dispense 0.5uL of 1:2 diluted 5x lysis buffer.
(7) Incubate at 37C for 10 min.
(8) Dispense 1.5uL of mixture of activation buffer and reaction buffer with AlphaScreen beads (streptavidin donor beads and protein-A acceptor beads, 10 ng/well for each).
(9) Incubate at room temperature for 5 hr.
(10) Detect the assay plate in an EnVision plate reader (PerkinElmer) using the AlphaScreen detection mode.
[…]
Potency means the concentration at half of the fitted maximal effect.

| SMILES | activity change, negative = inhibition | Potency |
| --- | --- | --- |
| Cc1nc2cc(NC(=O)Nc3cccc(F)c3)ccc2n1C | -11.2% [at 57.5 µM] (inactive) |  |
| C=C(C)c1cccc(C(C)(C)NC(=O)NCCN(CC)CC)c1 | -3.89% (inactive) |  |
| COCCCNC(=S)N(Cc1ccccc1)Cc1ccc(F)cc1 | 0.532% (inactive) |  |
| CCCn1nc(Oc2nc(NC(C)C)nc(N(C)C)n2)ccc1=O | -6.22% (inactive) |  |
| N#C/C(=C/c1ccc(N2CCOCC2)o1)C(=O)N1CCOCC1 | 11.4% (inactive) |  |
| CC(CO)NCC12CC3CC(CC(C3)C1)C2 (stereo unspecified) | -23.6% (inactive) |  |
| O=C(Nc1ccc2oc(-c3ccccc3F)nc2c1)c1ccco1 | 0.33% (inactive) |  |
| CC(=O)Nc1cccc(-c2nc3ccccc3s2)c1C | -1.53% (inactive) |  |
| Cc1ccc(S(=O)(=O)N2CCN(C(=O)COC(=O)c3c(C)noc3C)CC2)c(C)c1 | -0.545% [at 57.5 µM] (inactive) |  |
| CC(=O)Nc1ccc(S(=O)(=O)Nc2nc(-c3ccc(C(C)(C)C)cc3)cs2)cc1 | -2.35% (inactive) |  |
| O=C(CN1CCCC1)N1CCN(c2ccccc2)CC1 | 5.85% (inactive) |  |
| Cc1ccc(S(=O)(=O)N(C)C)cc1NC(=O)c1n[nH]c(=O)c2ccccc12 | -4.99% [at 57.5 µM] (inactive) |  |
| NS(=O)(=O)c1ccc(NC(=O)COC(=O)c2ccco2)cc1 | 10.8% (inactive) |  |
| COC(OC)c1ccnc(SCc2ccccc2Cl)n1 | -7.52% [at 57.5 µM] (inactive) |  |
| CN(CCOc1ccccc1)Cc1nc2cc(Cl)ccc2c(=O)[nH]1 | 3.35% (inactive) |  |
| O=C(/C=C/c1ccc2c(c1)OCO2)NCc1cn2cc(Cl)ccc2n1 | -5.35% (inactive) |  |
| CCOC(=O)C1=C(c2ccc(OC)cc2)C(=O)c2ccccc2C1=O |  | 31.6 µM (active) |
| COc1ccc(CN(C)C(=S)Nc2ccc(Cl)cc2Cl)cc1 | -4.17% (inactive) |  |
| COc1ccc(CCc2nnc(CCC(=O)NCc3cnn(-c4ccccc4C)c3)o2)cc1 | 0.463% (inactive) |  |
| COC(=O)c1ccc(NC(=S)NN2CCOCC2)cc1 | -0.482% (inactive) |  |
| COC(=O)/C=C(\Oc1ccccc1)C1(O)CCCCC1 | 9.88% [at 57.5 µM] (inactive) |  |
| Cc1cc(C)nc(NC(=O)/C=C/c2ccc(Cl)cc2)n1 | -5.42% [at 57.5 µM] (inactive) |  |
| COc1ccc(/C=C/C(=O)Nc2ccc(C)cc2)cc1S(=O)(=O)N1CCOCC1 | -5.96% [at 57.5 µM] (inactive) |  |
| O=C(CSc1nncs1)NC1CCCc2ccccc21 (stereo unspecified) | -7% (inactive) |  |

| SMILES | activity change, negative = inhibition | Potency |
| --- | --- | --- |
| CCCc1nc2c(c(=O)c3ccccc3n2C)c(=O)n1-c1cc(C)cc(C)c1 | 2.8% [at 57.5 µM] (inactive) |  |
| COC(=O)C1=C(N)Oc2cc(C)[nH]c(=O)c2C1c1ccc(Cl)cc1 (stereo unspecified) | -16.6% [at 57.5 µM] (inactive) |  |
| O=C1CC2(CC(c3ccc(Cl)cc3)=NO2)C(=O)N1c1ccccc1 (stereo unspecified) | -1.21% [at 57.5 µM] (inactive) |  |
| CSc1ccccc1C(=O)NCc1ccccc1 | -3.76% (inactive) |  |
| OCCC1CN(Cc2ccc3nsnc3c2)CCN1C1CCCCC1 (stereo unspecified) | -6.33% [at 57.5 µM] (inactive) |  |
| O=C(NC(=S)NC1CCSC1=O)c1ccccc1F (stereo unspecified) |  | 20 µM (active) |
| CC1(C)OC(=O)C(=CSc2ccc(C(C)(C)C)cc2)C(=O)O1 | -2.11% (inactive) |  |
| C/C(=N/NC(=O)c1ccn(C)n1)c1ccncc1 | 5.86% [at 57.5 µM] (inactive) |  |
| COCCCNC(NC(=O)c1ccc(OC)cc1)C(Cl)(Cl)Cl (stereo unspecified) | 7.85% (inactive) |  |
| C=CCOc1c(CNn2cn[nH]c2=S)cccc1OC | 1.88% (inactive) |  |
| CC(=O)Nc1ccc(-c2csc(NC(=O)Nc3ccccc3)n2)cc1 |  | 25.1 µM (active) |
| CCN(CC)CCCNC(=O)Cn1cnc2sc(C)c(S(=O)(=O)N3CCN(c4ncccn4)CC3)c2c1=O | -2.86% (inactive) |  |
| CCOC(=O)CN(C(=O)COc1nc(-c2ccccc2)cc(C)c1C#N)c1ccc(F)cc1 | 3.15% [at 57.5 µM] (inactive) |  |
| COc1ccc(OC)c(NC(=O)N[C@H](Cc2ccccc2)C(=O)NN)c1 | 2.4% [at 57.5 µM] (inactive) |  |
| O=C(CNC(=O)COc1ccccc1)NCCc1ccccn1 | -0.794% (inactive) |  |
| CN(C)S(=O)(=O)c1ccc(C(=O)NCC(C)(C)N2CCOCC2)cc1 | -14.2% [at 57.5 µM] (inactive) |  |
| O=C(NCc1cccs1)c1cc(-c2ccccn2)nc2ccc(Br)cc12 | 8.18% (inactive) |  |
| CCS(=O)(=O)c1ccc(O)c(NC(=O)COc2ccc(Cl)cc2)c1 | -0.946% (inactive) |  |
| CCOc1ccc(-c2nc(N)ncc2-c2ccccc2OC)c(O)c1 | -12.6% [at 57.5 µM] (inactive) |  |
| CSc1ccc(/C=N\NC(=O)CC(=O)NC(C)C)cc1 | -17.2% (inactive) |  |
| CN(c1ccccc1)S(=O)(=O)c1ccc(Cl)c(C(=O)OCC(=O)N2CCOCC2)c1 | -4.38% (inactive) |  |
| Cc1noc(C)c1COC(=O)COc1ccc(-c2ccccc2)cc1 | 3.01% [at 57.5 µM] (inactive) |  |
| CN=C1C=C/C(=N/N=c2\ccn(O)cc2C)C=C1C |  | 17.8 µM (active) |
| O=C(O)/C=C/c1ccc2c(c1)OCCO2 | -8.38% [at 57.5 µM] (inactive) |  |

| SMILES | activity change, negative = inhibition | Potency |
| --- | --- | --- |
| CN(C)c1ccc(Nc2c3c4c(cccc4n(C)c2=O)C(=O)c2ccccc2-3)cc1 |  | 3.16 µM (active) |
| COc1ccc(CCNC(=O)C(=O)NCC2CCNCC2)cc1OC | -2.48% [at 57.5 µM] (inactive) |  |
| COCC1CCCN(Cc2nc(-c3ccc4c(c3)OCO4)no2)C1 (stereo unspecified) | 2.16% (inactive) |  |
| COC(=O)Cc1ccc(Oc2ncc(C(F)(F)F)cc2Cl)cc1 | 1.69% (inactive) |  |
| CC(C)=NN1C(=O)c2ccccc2NC1(C)C | -17.9% [at 57.5 µM] (inactive) |  |
| CC(C)NC(=O)NC(=O)CSc1nnc(-c2ccccc2F)n1N | 3.58% (inactive) |  |
| CCOC(=O)c1c(C)[nH]c2c1-c1ccccc1C(=O)C2=O | -6.6% (inactive) |  |
| OCCCNc1nccc(-c2cc(Nc3cccc(Cl)c3)ncn2)n1 |  | 22.4 µM (active) |
| O=C(O)c1cccnc1Sc1ncnc2sc3c(c12)CCC3 | -13.3% [at 57.5 µM] (inactive) |  |
| Cc1ccc(CN(Cc2cccnc2)C(=S)Nc2cc(Cl)ccc2C)cc1 | 4.9% (inactive) |  |
| CN(CCc1cn[nH]c1)C(=O)CC1C(=O)NCCN1Cc1cccc(Oc2ccccc2)c1 (stereo unspecified) | -15.3% (inactive) |  |
| CCOc1ccccc1N1CN(Cc2ccccc2)CNC1=S | 1.39% [at 57.5 µM] (inactive) |  |
| Cc1c(Cc2ccccc2)c(=O)oc2cc(OCC(N)=O)ccc12 | -6.39% (inactive) |  |
| CCCn1c(NC(=O)C23CC4CC(CC(O)(C4)C2)C3)nc2ccccc21 | 0.399% (inactive) |  |
| O=C(Cn1cnc2ccccc2c1=O)Nc1cccc(S(=O)(=O)N2CCCCC2)c1 | 14.9% [at 57.5 µM] (inactive) |  |
| OCC1(Cc2ccccc2C(F)(F)F)CCN(Cc2ccncc2)CC1 | -17.7% [at 57.5 µM] (inactive) |  |
| CS(=O)(=O)N(CC(=O)N1CCCC1)Cc1ccccc1 | -2.52% (inactive) |  |
| Brc1ccc(Nc2c3c(nc4ncnn24)CCC3)cc1 |  | 25.1 µM (active) |
| O=C(NCc1ccccc1Cl)C1CCN(S(=O)(=O)N2CCOCC2)CC1 | -3.09% (inactive) |  |
| COc1ccc(/C=C/c2nnc(NC(=O)C(C)C)s2)cc1 | 1.71% [at 57.5 µM] (inactive) |  |
| COc1cccc(N2CC(C(=O)Nc3c(C)cccc3C)CC2=O)c1 (stereo unspecified) | -8.02% (inactive) |  |
| COc1cccc(CNC(=O)CCC2CCCN(C(=O)c3ccoc3C)C2)c1 (stereo unspecified) | -3.88% (inactive) |  |
| Cn1nnc(NC(=S)NC(=O)c2ccccc2)n1 | -2.19% [at 57.5 µM] (inactive) |  |

Reference: PubChem BioAssay AID1454 (National Center for Advancing Translational Sciences (NCATS), 2008)
